Drawing on PubChem BioAssay (NCI), this text covers growth for 13 molecules.

Some test systems named below: T-47D breast; BT-549 breast; MDA-MB-435 melanoma; SW-620 colon; MCF7 breast; HCT-116 colon; HCC-2998 colon; KM12 colon.
Holding throughout (assay): NCI-60 one-dose screen, 48 h (100 = growth as untreated, 0 = no growth, -100 = all killed)
What all share (settings): 10 µM unless noted

“And” between values parts separate entries of the source, which are not always exact repeats. Identical values can stand only once. The panel holds about 83,000 compounds, 20% with a hit somewhere; the sample as a whole holds those more often.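 Growth was measured after 48 h exposure to one concentration of compound in 96-well plates. Values under 10 count as active.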 Unmarked numbers belong to inactive results. The source made the active and inactive calls.

Take `N#CC1C(=O)c2ccccc2C1c1ccccc1` (centres undefined): the growth with T-47D breast is 96.5% and 99.9%; in the experiment on BT-549 breast, 107%; in the experiment on MDA-MB-435 melanoma, 104% and 102%; in the experiment on SW-620 colon, 121% and 104%; with MCF7 breast, 102% and 99.5%; in the experiment with HCT-116 colon it was 105% and 101%. In addition, the growth is 111% and 115% in the experiment with HCC-2998 colon; 109% and 102% in the experiment on KM12 colon.
`Cc1cc(N2CCN(CC(=O)Nc3ccc4c(ccn4Cc4ccccc4)c3)CC2)nc(N2CCCCCC2)n1`: the growth with T-47D breast is 42.7%; in the experiment on BT-549 breast, 65.1%; with MDA-MB-435 melanoma, 60.7%; with SW-620 colon, 56.8%; with MCF7 breast, 20.5%; with HCT-116 colon, 38.8%. Moreover, the growth in the experiment on HCC-2998 colon is 64.5%; with KM12 colon, 37.6%.
Turning to `CCOC(=O)C(=CCC(C)C)C(=O)OCC`, the growth in the experiment on T-47D breast was 88.2%; in the experiment with BT-549 breast, 93.1%; in the experiment with MDA-MB-435 melanoma, 99.7%; with SW-620 colon, 105%; with MCF7 breast, 99.5%; in the experiment on HCT-116 colon, 98.9%. Further, the growth in the experiment with HCC-2998 colon was 92.4%; in the experiment on KM12 colon, 110%.
As for `Cc1ccc(C(=O)N(CCCN)[C@@H](c2nc3cc(Cl)ccc3c(=O)n2Cc2ccccc2)C(C)C)cc1`, the growth in the experiment on T-47D breast is -41.7% (active); with BT-549 breast, 24.2%; with MDA-MB-435 melanoma it was -89.9% (active); with SW-620 colon it was -77.6% (active); with MCF7 breast it was -61.2% (active); with HCT-116 colon, -77.9% (active). Further, the growth with HCC-2998 colon is -74.4% (active); with KM12 colon, -45.8% (active).
Turning to `CC[C@]1(O)CC2CN(CCc3c([nH]c4ccccc34)C(C(=O)OC)(c3cc4c(cc3OC)N(C=O)[C@H]3[C@@](O)(C(=O)OC)[C@H](OC(C)=O)[C@]5(CC)[C@@H]6C[C@@H]6CN6CC[C@]43[C@@H]65)C2)C1` (some centres undefined), the growth in the experiment with T-47D breast was 72.1%; with BT-549 breast it was -2.67% (active); with MDA-MB-435 melanoma it was -53.2% (active); in the experiment on SW-620 colon, 23.1%; with MCF7 breast, 12.1%; in the experiment on HCT-116 colon, -17.5% (active). In addition, the growth in the experiment with HCC-2998 colon is 12.2%; in the experiment on KM12 colon, -17.5% (active).
As to `C=C1C(=O)O[C@@H]2[C@H]3[C@H](COC(C)=O)[C@@H](OC(C)=O)C[C@H]3C(=C)[C@@H](O)C[C@@H]12`, the growth was 90.5% in the experiment on T-47D breast; 94.2% in the experiment with BT-549 breast; 101% with MDA-MB-435 melanoma; 84.4% in the experiment with SW-620 colon; 76.8% in the experiment with MCF7 breast; 75.7% in the experiment with HCT-116 colon. Moreover, the growth was 109% with HCC-2998 colon and 99.8% in the experiment with KM12 colon.
On to `COc1cc(CNC(=O)CCCC/C=C/C(C)C)ccc1O`, for which the growth in the experiment on T-47D breast was 97.4% and 96.2%; in the experiment with BT-549 breast, 125% and 83.4%; in the experiment on MDA-MB-435 melanoma, 99% and 106%; in the experiment with SW-620 colon it was 113%; with MCF7 breast, 103% and 96.7%; with HCT-116 colon, 96.4% and 100%. The growth is 143% and 109% in the experiment with HCC-2998 colon; 106% and 108% in the experiment on KM12 colon.
As to `Cc1ccc(Cl)cc1N1CCN(C(=O)[C@@H]2C[C@@H]2c2ccc(F)cc2)CC1`, the growth was 83.4% with T-47D breast; 97.6% in the experiment with BT-549 breast; 97.6% in the experiment with MDA-MB-435 melanoma; 101% with SW-620 colon; 90.6% with MCF7 breast; 68.8% in the experiment on HCT-116 colon. For the same molecule, the growth was 98.8% in the experiment with HCC-2998 colon and 85.1% with KM12 colon.
In the case of `Cc1ccc(C(=O)Nc2nc3c(s2)CN(Cc2ccccc2)CC3)cn1`, the growth is 83.8% with T-47D breast; 94.9% in the experiment with BT-549 breast; 7.68% (active) in the experiment on MDA-MB-435 melanoma; 69.8% in the experiment with SW-620 colon; 64% with MCF7 breast; 80.7% in the experiment on HCT-116 colon. In addition, the growth in the experiment on HCC-2998 colon was 77.9%; with KM12 colon, 49.6%.
With `O=C1/C(=C/c2cn(-c3ccccc3)nc2-c2ccccc2)SC(=S)N1c1ccc(Cl)cc1`, the growth in the experiment with T-47D breast is 82.1%; in the experiment with BT-549 breast, 78.2%; in the experiment with MDA-MB-435 melanoma it was 74.1%; with SW-620 colon, 84.4%; with MCF7 breast, 82.2%; in the experiment with HCT-116 colon, 64.1%. For the same molecule, the growth in the experiment on HCC-2998 colon was 76.3%; in the experiment with KM12 colon, 60.5%.
For `O=C(NCCCN1CCCCC1)c1ccc(-c2nc3ccc4[nH]ncc4c3c3c2CCCC3)cc1`, the growth with T-47D breast is 86.9%; with BT-549 breast it was 31.4%; in the experiment with MDA-MB-435 melanoma, 26.7%; in the experiment on SW-620 colon, 24.5%; with MCF7 breast it was 31.8%; with HCT-116 colon, 16.8%. Further, the growth was 76% in the experiment on HCC-2998 colon and 20.6% in the experiment on KM12 colon.
Take `Cc1ccc(/C=C2\COc3ccc(O)c(O)c3C2=O)cc1`: the growth in the experiment on T-47D breast was -7.19% (active); in the experiment on BT-549 breast, -13.1% (active); in the experiment with MDA-MB-435 melanoma, -24.4% (active); with SW-620 colon, -32.4% (active); in the experiment with MCF7 breast, 15.1%; with HCT-116 colon, -22.9% (active). Also, the growth is 9.54% (active) in the experiment with HCC-2998 colon and -19.9% (active) in the experiment with KM12 colon.
Take `CCOC(=O)c1cnn(-c2ccc(S(N)(=O)=O)cc2)c1N`: the growth with T-47D breast is 103%; in the experiment on BT-549 breast it was 96%; with MDA-MB-435 melanoma, 109%; with SW-620 colon, 110%; with MCF7 breast, 95.2%; in the experiment with HCT-116 colon, 94.4%. The growth in the experiment on HCC-2998 colon was 115%; with KM12 colon, 122%.
